Test results from PubChem BioAssay (NCI).
About 79,000 compounds went through this panel and 15% of them were active in at least one assay; those are over-represented in the sample as a whole. Rule as the data show it: active = growth inhibition above about 70%; inactive = the rest.

Key:
[1] = NCI Yeast Anticancer Drug Screen. Data for the rad50 strain (AID 155);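 also: 0% = growth of vehicle-only cultures of the same strain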; settings: S. cerevisiae rad50 strain growth inhibition; at 50.0 µM; stronger effect = higher value
In short: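 Yeast carrying a defined DNA repair defect were exposed to test compounds, and growth was compared with vehicle-treated controls to give percent inhibition.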

[2] = NCI Yeast Anticancer Drug Screen. Data for the mec2-1 strain (AID 157); settings: S. cerevisiae mec2-1 strain, at 50.0 µM, stronger effect = higher value
In short: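 Using mec2-1 yeast: add compound, measure growth, express inhibition versus vehicle-treated cultures.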

[3] = NCI Yeast Anticancer Drug Screen. Data for the sgs1 mgt1 strain (AID 161);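 also: 0% = growth of cultures given vehicle only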; settings: S. cerevisiae sgs1 mgt1 strain, at 50.0 µM, stronger effect = higher value
In short: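 This yeast growth screen uses a strain with defined DNA-repair lesions; compound-treated growth is compared with vehicle-treated growth.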

[4] = NCI Yeast Anticancer Drug Screen. Data for the cln2 rad14 strain (AID 165);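 also: 0% = growth equal to vehicle treated cultures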; settings: S. cerevisiae cln2 rad14 strain, at 50.0 µM, stronger effect = higher value
In short: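 Yeast strain cln2 rad14, bearing defects in cell cycle control and DNA repair, serves as the test system; values reflect growth inhibition compared with vehicle.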

[5] = NCI Yeast Anticancer Drug Screen. Data for the bub3 strain (AID 167); settings: S. cerevisiae bub3 mutant strain, at 50.0 µM, stronger effect = higher value
In short: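 Compounds were applied to a genetically altered yeast strain carrying a cell-cycle control defect. Growth inhibition was scored against vehicle-treated controls.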

[6] = NCI Yeast Anticancer Drug Screen. Data for the mlh1 rad18 strain (AID 175); settings: S. cerevisiae mlh1 rad18 strain growth inhibition; at 50.0 µM; stronger effect = higher value
In short: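 Steps: expose repair-defective yeast to compound; measure growth; express inhibition against vehicle-treated controls.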

Measured: growth inhibition

CCCCc1ccc(Nc2nc(=S)c3[nH]cnc3[nH]2)cc1
inactive: [1] 26.9% | [2] 19.6% | [3] 32.2% | [4] 23.9% | [5] 35% | [6] 6.5%

O=C(S)C(=O)Cc1cn[nH]n1
inactive: [1] -3.95% | [2] -1.9% | [3] -4.5% | [4] 6.15% | [5] -7.25% | [6] -26.8%

CCC/C(=C(\C)c1ccccc1)c1ccccc1
inactive: [1] 46.1% | [2] 33.6% | [3] 37.7% | [4] 14.1% | [5] -11.5% | [6] 33.3%

Cc1cc2nc(CC(=O)c3cccnc3)c(=O)[nH]c2cc1C
inactive: [1] 0.9% | [2] 3.05% | [3] 12.4% | [4] 18.3% | [5] -8.05% | [6] 15.8%

O=C(O)c1ccc(F)c([N+](=O)[O-])c1
inactive: [1] 7.15% | [2] -16.6% | [3] 17.4% | [4] -22.6% | [5] -11.6% | [6] 12.4%

CCOC(=O)/C(O)=C(\C#N)c1cc(C)ccc1C
inactive: [1] -7.5% | [2] -14.6% | [3] -2.7% | [4] 0.45% | [5] -0.45% | [6] 10.8%

COC1CCCC2CC3=C(CCCC3)OC21 (stereo unspecified)
inactive: [1] -6.45% | [2] 3.5% | [3] 5.1% | [4] -101% | [5] -14% | [6] -13.5%

CC(CC(=N)N)NC(=O)C1CCC(N)=N1 (stereo unspecified)
inactive: [1] 6% | [2] -41.2% | [3] 2.15% | [4] -1.6% | [5] -14.2% | [6] -9.75%

O=C(O)c1cc2c(c(C(=O)O)c1O)CCCC2
inactive: [1] 11.3% | [2] -19.6% | [3] 9.95% | [4] -23.2% | [5] -6.35% | [6] -4.85%

CCN(CC)c1ncnc2n[nH]nc12
inactive: [1] -1.5% | [2] -15.6% | [3] -18% | [4] -27.9% | [5] -28.5% | [6] 3.45%

CC(=O)OCC1OC(n2c(=O)n(-c3ccccc3)c(=O)c3ccccc32)C(OC(C)=O)C(OC(C)=O)C1OC(C)=O (stereo unspecified)
inactive: [1] -12.8% | [2] 11.3% | [3] -7.9% | [4] 19.1% | [5] -6.85% | [6] 4.65%

CC1=CCC(C(C)(C)OCCCO)CC1 (stereo unspecified)
inactive: [1] 15.8% | [2] 14% | [3] -17.6% | [4] 10.7% | [5] 4.4% | [6] 22%

CCCCC(=O)N[C@H]1C[C@H]2CC[C@@]1(C)C2(C)C
inactive: [1] -23.2% | [2] 7.5% | [3] -16.6% | [4] -4.05% | [5] 10.9% | [6] -11.8%

COc1ccc(CC2CCCNC2C(=O)O)cc1 (stereo unspecified)
inactive: [1] -1.65% | [2] -13.2% | [3] -3.55% | [4] -38.7% | [5] -16.6% | [6] 10.8%

CCOc1ccc2nc3cc(I)ccc3c(N)c2c1
inactive: [1] 8.15% | [2] -24.2% | [3] 14.6% | [4] -10.3% | [5] -0.05% | [6] 27.1%

CCCC(=O)OCC(O)CO (stereo unspecified)
inactive: [1] 12.2% | [2] 1.5% | [3] 1.3% | [4] 18.5% | [5] 4.1% | [6] 18.6%

O=C1CCCc2cc3c(cc21)CC1(Cc2ccccc2C1)C3
inactive: [1] -12.2% | [2] -27.8% | [3] 9.4% | [4] -6.4% | [5] 36.9% | [6] -14.7%

COc1cc([N+](=O)[O-])c(C=O)c(C(=O)O)c1OC
inactive: [1] 6.5% | [2] -1.85% | [3] -10.3% | [4] 13.7% | [5] 1.75% | [6] 4.9%

NS(=O)(=O)/C=C(\Cl)c1ccccc1
inactive: [1] 1.7% | [2] 2.15% | [3] 2.95% | [4] -16.6% | [5] 12.2% | [6] -0.55%

COc1cccc2c1OC(=O)NC2O (stereo unspecified)
inactive: [1] -8.35% | [2] -4.3% | [3] -17.9% | [4] -13.5% | [5] -20.4% | [6] 4.3%

CCC/C=C/C=C\C(=O)O[C@@H]1[C@@H](C)[C@]2(O)[C@@H]3C=C(C)C(=O)[C@H]3CC(COC(C)=O)=C[C@H]2[C@@H]2C(C)(C)[C@]12OC(C)=O
inactive: [1] 21.7% | [2] -4.9% | [3] -8.1% | [4] 11.9% | [5] -9.65% | [6] -26.2%
